PubChem BioAssay AID1159580 (chemical genetic matrix, 2015)
Among all 5,500 compounds or so, about 2,000 (36%) were called active. Another 18% or so got no clear call; they are omitted. No stated cut-off is given here; in the data, active means normalized growth mostly below about 0.91 (no sharp cut-off); inconclusive means no clear call, values can overlap the other calls; inactive means mostly above about 0.92. Some of the results follow.

Experiment: chemical genetic growth profiling, strain panel (AID 1159580);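 further: tested at 20 µM; growth read once vehicle control cultures reached saturation at 30 °C; 1 = growth at the plate median or of vehicle wells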
Conditions: S. cerevisiae deletion strains, growth OD
[1] = locus YDL101C, strain DUN1, stronger effect = lower value
[2] = locus YHR030C, strain SLT2, stronger effect = lower value

Measured: normalized growth

Cc1cc(C(=O)O/N=C(/N)CSc2ncccc2C(F)(F)F)no1
inactive: locus YAR019C, strain CDC15, stronger effect = lower value 0.997 | locus YBL105C, strain PKC1, stronger effect = lower value 0.993 | locus YBR135W, strain CKS1, stronger effect = lower value 0.994 | locus YBR136W, strain MEC1, stronger effect = lower value 0.992 | locus YBR160W, strain CDC28, stronger effect = lower value 0.988 | locus YDL017W, strain CDC7, stronger effect = lower value 0.995 | locus YDL028C, strain MPS1, stronger effect = lower value 0.993 | [1] 1.01 | locus YDL108W, strain KIN28, stronger effect = lower value 0.996 | locus YDL132W, strain cdc53, stronger effect = lower value 0.99 | locus YDL214C, strain PRR2, stronger effect = lower value 0.999 | locus YDR052C, strain DBF4, stronger effect = lower value 0.998 | locus YDR054C, strain cdc34, stronger effect = lower value 0.989 | locus YDR226W, strain ADK1, stronger effect = lower value 0.991 | locus YDR477W, strain SNF1, stronger effect = lower value 1 | locus YER123W, strain YCK3, stronger effect = lower value 1.01 | locus YER133W, strain GLC7, stronger effect = lower value 1.01 | locus YFL009W, strain cdc4, stronger effect = lower value 0.999 | locus YFL029C, strain CAK1, stronger effect = lower value 0.998 | locus YFR003C, strain YPI1, stronger effect = lower value 0.993 | locus YFR019W, strain FAB1, stronger effect = lower value 1 | locus YFR028C, strain CDC14, stronger effect = lower value 0.994 | locus YGR040W, strain KSS1, stronger effect = lower value 1.02 | locus YGR052W, strain FMP48, stronger effect = lower value 0.995 | locus YGR092W, strain DBF2, stronger effect = lower value 1.02 | [2] 0.957 | locus YHR079C, strain IRE1, stronger effect = lower value 0.772 | locus YHR082C, strain KSP1, stronger effect = lower value 1.17 | locus YHR205W, strain SCH9, stronger effect = lower value 1 | locus YIL147C, strain SLN1, stronger effect = lower value 0.991 | locus YJL095W, strain BCK1, stronger effect = lower value 0.841 | locus YJL128C, strain PBS2, stronger effect = lower value 0.983 | locus YJL157C, strain FAR1, stronger effect = lower value 1.01 | locus YJR016C, strain ILV3, stronger effect = lower value 0.997 | locus YJR066W, strain TOR1 (second series), stronger effect = lower value 1 | locus YJR066W, strain TOR1, stronger effect = lower value 1.14 | locus YKL048C, strain ELM1, stronger effect = lower value 1.01 | locus YKL067W, strain YNK1, stronger effect = lower value 0.993 | locus YKL101W, strain HSL1, stronger effect = lower value 1 | locus YKL193C, strain SDS22, stronger effect = lower value 0.989 | locus YKL203C, strain TOR2, stronger effect = lower value 1.08 | locus YLR133W, strain CKI1, stronger effect = lower value 1.01 | locus YLR403W, strain SFP1, stronger effect = lower value 1.02 | locus YML070W, strain DAK1, stronger effect = lower value 0.995 | locus YMR001C, strain CDC5, stronger effect = lower value 0.997 | locus YMR205C, strain PFK2 (second series), stronger effect = lower value 1.02 | locus YMR277W, strain FCP1, stronger effect = lower value 0.994 | locus YNL006W, strain LST8, stronger effect = lower value 0.999 | locus YNL020C, strain ARK1, stronger effect = lower value 1.01 | locus YNL161W, strain CBK1, stronger effect = lower value 0.996 | locus YNL183C, strain NPR1, stronger effect = lower value 0.933 | locus YNL207W, strain RIO2, stronger effect = lower value 0.997 | locus YNL222W, strain SSU72, stronger effect = lower value 0.978 | locus YNL307C, strain MCK1 (second series), stronger effect = lower value 1.01 | locus YOL078W, strain AVO1, stronger effect = lower value 0.998 | locus YOL136C, strain PFK27, stronger effect = lower value 1.01 | locus YOR061W, strain CKA2, stronger effect = lower value 1.02 | locus YOR119C, strain RIO1, stronger effect = lower value 1.04 | locus YOR231W, strain MKK1, stronger effect = lower value 0.792 | locus YOR329C, strain SCD5, stronger effect = lower value 0.995 | locus YPL031C, strain PHO85, stronger effect = lower value 1 | locus YPL153C, strain RAD53, stronger effect = lower value 0.997 | locus YPL204W, strain HRR25, stronger effect = lower value 1.01 | locus YPL209C, strain IPL1, stronger effect = lower value 0.992 | locus YPR025C, strain CCL1, stronger effect = lower value 0.999 | locus YPR106W, strain ISR1, stronger effect = lower value 0.997 | locus YPR111W, strain DBF20, stronger effect = lower value 0.993 | strain NNK1, stronger effect = lower value 1.01 | strain TSCII, stronger effect = lower value 0.99
active: locus YLR113W, strain HOG1, stronger effect = lower value 0.789 | locus YPL256C, strain CLN2, stronger effect = lower value 0.824

CCOC(=O)c1c(SC)[nH]c2c(C(F)(F)F)cccc2c1=O
inactive: locus YAL013W, strain DEP1, stronger effect = lower value 0.996 | locus YBR229C, strain ROT2, stronger effect = lower value 0.991 | [1] 0.99 | locus YDL134C, strain PPH21, stronger effect = lower value 0.959 | locus YDR150W, strain NUM1, stronger effect = lower value 0.939 | locus YEL061C, strain CIN8, stronger effect = lower value 1.02 | locus YGR078C, strain PAC10, stronger effect = lower value 0.998 | locus YGR229C, strain SMI1, stronger effect = lower value 0.989 | [2] 0.975 | locus YHR087W, strain rtc3, stronger effect = lower value 0.975 | locus YJR043C, strain POL32, stronger effect = lower value 0.982 | locus YJR075W, strain HOC1, stronger effect = lower value 0.992 | locus YKL190W, strain CNB1, stronger effect = lower value 1 | locus YLR039C, strain RIC1, stronger effect = lower value 0.917 | locus YLR058C, strain SHM2 (second series), stronger effect = lower value 1 | locus YLR085C, strain ARP6, stronger effect = lower value 0.977 | locus YLR262C, strain YPT6, stronger effect = lower value 0.997 | locus YML094W, strain GIM5, stronger effect = lower value 0.986 | locus YMR219W, strain ESC1, stronger effect = lower value 1 | locus YMR263W, strain SAP30, stronger effect = lower value 1.03 | locus YNL153C, strain GIM3, stronger effect = lower value 0.986 | locus YNL298W, strain CLA4 (second series), stronger effect = lower value 1.01 | locus YNL322C, strain KRE1, stronger effect = lower value 1 | locus YNR030W, strain Alg12, stronger effect = lower value 0.977 | locus YPL055C, strain LGE1, stronger effect = lower value 0.936 | locus YPL241C, strain CIN2, stronger effect = lower value 0.982 | locus YPR135W, strain CTF4, stronger effect = lower value 0.927
